For 13 compounds, outcome and AC50 results are on record in PubChem BioAssay (EPA / NIEHS).

Each structure is given as a SMILES string. Activity calls are given as the source filed them. Rule for the calls: active = hit-call score of the fitted dose curve at least 0.9, where 1 is the maximum; inactive = score below 0.9.

Read-out in one assay: Pselectin, SELP (gene 6403)
Briefly: BSK_4H_Pselectin: BioMAP Diversity Plus: 4H Assay for Pselectin Biomarker Activity (AID 2283026). Conditions: primary human endothelial cells (HUVEC); actives raise or lower the signal. The gist of the method:
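HUVEC, 24 h chemical exposure; P-selectin read by ELISA. Bidirectional curve fit vs DMSO baseline; gain or loss of signal scored.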
With `Nc1nc(N)nc(-c2ccccc2)n1`, the outcome was inactive.
Still for that read-out and setting: in the case of `Cc1ccc([N+](=O)[O-])cc1N` it was “inactive”.
The same measure, in the same setting: the result for `C=CC(=O)NCOCCCC` reads “inactive”.
`CCCCCCCCCCCC(C)=O`: the AC50 was 28.1 µM (active).
For the compound `CCOC(=O)C1=NOC(c2ccccc2)(c2ccccc2)C1`, the result was inactive.
On the same count and under the same terms, the result for `CC(C)C(=O)OCCc1ccccc1` reads “inactive”.
Same read-out and setting: in the case of `CC(C)[N+](C)(CCOC(=O)C1c2ccccc2Oc2ccccc21)C(C)C` it was “inactive”.
For the compound `Oc1ccc(/C=C/c2cc(O)cc(O)c2)cc1`, the outcome was inactive.
On to `C=CCCCCCCCCC=O`, for which the outcome was inactive.
The same measure, in the same setting: in the case of `C=C(C)C(=O)OCCCCCCCCCCCC` it was “inactive”; in that of `CC(C)c1cccc(C(C)C)c1N`, “inactive”.
On the same count and under the same terms, the result for `CCOC(=O)/C=C\C(=O)OCC` reads “inactive”; that for `CC=C(C)C(C)=O`, “inactive”.

Read-out in the next assay: not listed separately
Briefly: BSK_4H_SRB: Viability Assessment in the BioMAP Diversity Plus: 4H Assay (AID 2283027).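 For AC50: curves fitted both ways versus DMSO so AC50 may be loss or gain.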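 Note: cells exposed to compound for 24 h before staining.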 Conditions: primary human endothelial cells (HUVEC). The gist of the method:
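HUVEC, 24 h post-dose; 10% TCA fix, 0.1% SRB stain, A560 nm. Total protein = overt cytotoxicity, parallel to biomarker read. Bidirectional fit vs DMSO baseline.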
Turning to `Nc1nc(N)nc(-c2ccccc2)n1`, the result was inactive.
Still for that read-out and setting: in the case of `Cc1ccc([N+](=O)[O-])cc1N` it was “inactive”; in that of `C=CC(=O)NCOCCCC`, “inactive”.
In the case of `CCCCCCCCCCCC(C)=O`, the AC50 is 33.9 µM (active).
As to `CCOC(=O)C1=NOC(c2ccccc2)(c2ccccc2)C1`, the result was inactive.
As to `CC(C)C(=O)OCCc1ccccc1`, the result was inactive.
The same measure, in the same setting: in the case of `CC(C)[N+](C)(CCOC(=O)C1c2ccccc2Oc2ccccc21)C(C)C` it was “inactive”.
Take `Oc1ccc(/C=C/c2cc(O)cc(O)c2)cc1`: the concentration at half-maximal activity (AC50) is 20 µM (active).
On to `C=CCCCCCCCCC=O`, for which the outcome was inactive.
Consider `C=C(C)C(=O)OCCCCCCCCCCCC`, for which the result was inactive.
In the case of `CC(C)c1cccc(C(C)C)c1N`, the AC50 was 33.5 µM (active).
`CCOC(=O)/C=C\C(=O)OCC`: the result was inactive.
On the same count and under the same terms, in the case of `CC=C(C)C(C)=O` it was “inactive”.

Read-out in the next assay: not listed separately
Briefly: BSK_BE3C_SRB: Viability Assessment in the BioMAP Diversity Plus: BE3C Assay (AID 2283028). Conditions: primary human bronchial epithelial cells. The gist of the method: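 Primary human bronchial epithelium; chemical dosing, 24 h; 10% TCA fix, 0.1% SRB stain, A560; bidirectional fit vs DMSO baseline.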
For `Nc1nc(N)nc(-c2ccccc2)n1`, the outcome was inactive.
Regarding `Cc1ccc([N+](=O)[O-])cc1N`, the result was inactive.
The same measure, in the same setting: the result for `C=CC(=O)NCOCCCC` reads “inactive”.
Still for that read-out and setting: in the case of `CCCCCCCCCCCC(C)=O` it was “inactive”; in that of `CCOC(=O)C1=NOC(c2ccccc2)(c2ccccc2)C1`, “inactive”.
Still for that read-out and setting: the result for `CC(C)C(=O)OCCc1ccccc1` reads “inactive”.
In the case of `CC(C)[N+](C)(CCOC(=O)C1c2ccccc2Oc2ccccc21)C(C)C`, the result was inactive.
On the same count and under the same terms, in the case of `Oc1ccc(/C=C/c2cc(O)cc(O)c2)cc1` it was “inactive”; in that of `C=CCCCCCCCCC=O`, “inactive”.
Same read-out and setting: the result for `C=C(C)C(=O)OCCCCCCCCCCCC` reads “inactive”; that for `CC(C)c1cccc(C(C)C)c1N`, “inactive”.
Same read-out and setting: the result for `CCOC(=O)/C=C\C(=O)OCC` reads “inactive”.
On to `CC=C(C)C(C)=O`, for which the outcome was inactive.

The term AC50 denotes the midpoint of the concentration-response curve, whichever way the signal moves.
